In the library only some 1.6% were active in any assay of this set; here they are far more common.
Vif imaging: inhibitors of HIV Vif. 340,000 tested, 0.35% active. HEK293T cells, Vif self-association by quenched fluorescence, imaging, 24 h. AID 602346. inhibition, % at 7.49 µM; in the data active means inhibition above about 50%, passing the limit was not always enough; inconclusive means no clear call, values can overlap the other calls; inactive means below about 31%
RAD54 inh: inhibitors of human RAD54 branch migration; inhibition, % at 10.4 µM; 360,000 tested, 0.14% active; Q92698; AID 602329; RAD54 Holliday junction branch migration, FAM/BHQ fluorescence;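 active means mean normalized replicate activity at least 40 and at least half of replicates scoring 40 or more; inconclusive means only one of the two criteria met; inactive means mean below 40 and under half of replicates reaching 40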;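 further: 0% = median of neutral control wells and 100% = median of positive control wells; inhibitors cause a drop in the FAM fluorescence signal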
Target sequence (Q92698 whole entry, looked up): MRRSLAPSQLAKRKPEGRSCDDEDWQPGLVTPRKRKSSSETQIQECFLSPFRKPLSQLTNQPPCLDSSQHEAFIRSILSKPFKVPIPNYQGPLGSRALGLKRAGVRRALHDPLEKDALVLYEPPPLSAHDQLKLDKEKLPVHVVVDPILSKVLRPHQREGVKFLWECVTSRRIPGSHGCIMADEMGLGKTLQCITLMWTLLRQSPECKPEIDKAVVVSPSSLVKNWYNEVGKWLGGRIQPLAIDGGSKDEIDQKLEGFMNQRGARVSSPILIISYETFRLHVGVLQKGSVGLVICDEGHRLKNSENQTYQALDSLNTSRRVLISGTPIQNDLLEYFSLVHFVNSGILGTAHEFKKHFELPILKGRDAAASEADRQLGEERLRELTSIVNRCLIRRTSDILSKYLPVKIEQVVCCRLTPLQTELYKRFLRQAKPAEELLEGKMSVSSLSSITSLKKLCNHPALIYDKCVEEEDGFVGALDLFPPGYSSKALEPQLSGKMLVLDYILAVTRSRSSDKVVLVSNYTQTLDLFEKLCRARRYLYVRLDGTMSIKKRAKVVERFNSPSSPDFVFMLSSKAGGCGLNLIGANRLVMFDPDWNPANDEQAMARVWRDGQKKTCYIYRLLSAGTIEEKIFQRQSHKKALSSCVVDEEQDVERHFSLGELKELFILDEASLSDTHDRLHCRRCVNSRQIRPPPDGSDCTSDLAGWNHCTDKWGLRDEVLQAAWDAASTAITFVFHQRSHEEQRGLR
ABCB6 inh MLPCN: human ABCB6 transporter inhibition | K562-ABCB6 porphyrin accumulation, flow cytometry, 1 h; active compounds read low | 360,000 tested, 0.19% active | fluorescence ratio to DMSO, % at 10 µM | Q9NP58;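 active means fluorescence ratio to DMSO below 75%, the collection mean minus 3 SD; inconclusive means too few cells collected in the well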;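 further: signal is porphyrin accumulated inside mitochondria; 100% equals median channel fluorescence of DMSO control wells; lower ratio means ABCB6 inhibition with less porphyrin fluorescence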
Glyco luc inh: N-linked glycosylation inhibition | D54 ERlucT glycosylation luciferase reporter, 24 h; percent of 100 nM tunicamycin response | reporter increase, % at 12.5 µM | 360,000 tested, 0.23% active | AID 588692;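 active means mean luciferase reporter signal, scaled so untreated is 0 and the glycosylation-blocking control 100, at or above a set limit in every replicate; inconclusive means mean reaches the limit but not every replicate does; inactive means mean below the limit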;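 further: luciferase carries N-glycosylation sites so blocking glycosylation raises the light; 0% = median of neutral control wells and 100% = median of 100 nM tunicamycin wells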
Myeloid diff MLP: promotes myeloid progenitor differentiation; ER-HoxA9 myeloid progenitors, lysozyme-GFP differentiation, flow cytometry; calls only at 10 µM; 360,000 tested, 1% active; AID 624256;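 active means normalized GFP-positive differentiation at or above the plate's own cutoff, the solvent-only control mean plus 3 SD; inconclusive means no clear call, values can overlap the other calls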;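 further: cells exposed to compound for four days before flow analysis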
ABCB6 inh CP1: human ABCB6 transporter inhibition. shares compounds with ABCB6 inh MLPCN. K562-ABCB6 porphyrin accumulation, flow cytometry, 1 h; active compounds read low. ratio response (% of DMSO), % at 10 µM. 700 tested, under 10 active. AID 602430;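 active means repeat-averaged ratio response below 75% of DMSO, the collection mean minus 3 SD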;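 further: median porphyrin fluorescence at 575 nm with 488 nm excitation from mitochondria; lower ratio means less porphyrin signal so ABCB6 inhibition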
DNA binding: counter-screen for Rad54 inhibitors: DNA binding compounds. shares compounds with RAD54 inh. Acridine orange-DNA displacement, fluorescence polarization, 20 min. AC50, µM (top dose mostly 35 µM), without a hit: at the highest dose activity change, negative = DNA binding. 460 tested, 8% active. AID 651673;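 active means signal drop giving an AC50 within twice the top valid tested concentration of each sample, actives reach about 35 µM in these data; inactive means activity opposite to expected, plus the rest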;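 further: polarization loss reports compound binding to salmon sperm DNA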
Myeloid diff CP1: myeloid differentiation induction; shares compounds with Myeloid diff MLP; ER-HoxA9 myeloid progenitors, GFP/Mac1 double-positive flow; calls only; 2,300 tested, 2% active; AID 651706;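 active means share of green or green-and-red cells above 9 and 9% in run 1 or 4 and 3% in run 2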
GFP autofluor: counter-screen for myeloid differentiation promoters: compound fluorescence; shares compounds with Myeloid diff MLP; ER-HoxA9 myeloid progenitors, no estrogen, GFP autofluorescence flow cytometry; vehicle wells 0%, positive control 100%; fluorescence response, % (no concentration beside the values); 2,300 tested, 7.4% active;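 active means over 5% cells positive for green fluorescent reporter, or over 2% positive for both it and APC stain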;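 further: range taken on the double positive population between DMSO and positive control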
* marks the source's active call; other numbers are inactive results; i = inactive; ? = inconclusive; . = not tested or not shown.

SMILES | Vif imaging | RAD54 inh | ABCB6 inh MLPCN | Glyco luc inh | Myeloid diff MLP | DNA binding | others
CC(C)(C)c1ccc(-c2noc(CCC(=O)NCC3CCCO3)n2)cc1 (stereo unspecified) | -3.1 | . | 62.0* | -8.1 | i | . | ABCB6 inh CP1=99.0;Myeloid diff CP1=i;GFP autofluor=0.4
C[C@H](CO)N1C[C@H](C)[C@H](CN(C)CC2CC2)OCCCC[C@H](C)Oc2ccc(NC(=O)Nc3ccc4c(c3)OCO4)cc2C1=O | . | 17.1 | . | . | . | .
CC1(C)O[C@@H]2C[C@H]3[C@@H]4C[C@H](F)C5=CC(=O)CC[C@]5(C)[C@H]4[C@@H](O)C[C@]3(C)[C@]2(C(=O)CO)O1 | -3.2 | 14.0 | 105.0 | 5.9 | i | . | Myeloid diff CP1=i;GFP autofluor=0.4
O=C(NN1CCOCC1)c1cc(-c2ccc(Cl)c(Cl)c2)nc2ccccc12 | -12.1 | ? | 98.0 | 6.0 | i | 7.1%
CC(=O)N1c2c(ccc3ccccc23)C(C)CC12CCCCC2 (stereo unspecified) | 21.9 | 3.8 | 96.0 | -2.4 | i | .
CCOc1cc2[nH]c(=O)n(Cc3ccc(C(=O)NCCCN4CCC(C)CC4)cc3)c(=O)c2cc1OCC | -4.3 | 59.8* | 94.0 | -1.8 | i | -9.1%
CCc1ccc(/C=C/c2c([N+](=O)[O-])c(=O)n(C)c(=O)n2C)cc1 | 6.4 | -4.8 | 100.0 | -3.8 | i | . | Myeloid diff CP1=i;GFP autofluor=1.4
COc1ccc(CN2CCC[C@]3(N[C@H](c4ccc(C)cc4)[C@@H]4C(=O)N(Cc5ccccc5)C(=O)[C@@H]43)C2=O)cc1 | . | 4.6 | 98.0 | 0.7 | i | . | Myeloid diff CP1=i;GFP autofluor=0.0
Cc1ccc2cc(C#N)c(N3CCCN(C(=O)C4CCCO4)CC3)nc2c1C (stereo unspecified) | -2.3 | -11.5 | 96.0 | 2.1 | i | . | Myeloid diff CP1=i;GFP autofluor=0.7
COc1cccc2c1-c1c(O)cccc1C2=O | -7.1 | ? | 88.0 | 1.9 | i | -18.7%
O=C(c1ccc([N+](=O)[O-])o1)N1CCN(c2nc3ccc(F)cc3s2)CC1 | -0.5 | -3.0 | 101.0 | 10.8 | i | . | Myeloid diff CP1=i;GFP autofluor=0.0
C[C@@H]1CN([C@@H](C)CO)C(=O)Cc2cc(NC(=O)Nc3ccc(C(F)(F)F)cc3)ccc2O[C@@H]1CN(C)C(=O)Nc1ccc(F)cc1 | . | 4.2 | . | . | . | .
CN1C(=O)c2cc(NC(=O)C3CCCC3)ccc2OC[C@@H]2O[C@@H](CC(=O)O)CC[C@H]21 | . | -10.6 | . | . | . | .
Cc1ccc2nc(SCC(=O)Nc3ccccc3N3CCOCC3)c(C#N)cc2c1 | 4.2 | 5.3 | 101.0 | 12.1 | ? | .
COc1ccc(C(=O)Nc2ccc3nc(N4CCN(C)CC4)cc(C)c3c2)c(OC)c1 | 3.2 | 51.0* | 96.0 | -4.4 | i | 6.9%
CCOC(=O)c1ccc(NC(=O)CCS(=O)(=O)Cc2ccccc2)cc1 | 2.2 | 2.3 | 106.0 | 0.1 | i | .
COc1ccc(CNC(=O)C[C@H]2C[C@H]3c4cc(NS(C)(=O)=O)ccc4O[C@H]3[C@H](CO)O2)cc1 | . | -13.5 | . | . | . | .
C[C@H]1CN([C@@H](C)CO)C(=O)CCCn2nncc2CO[C@H]1CN(C)S(=O)(=O)c1cccc(F)c1 | 25.9 | 0.3 | 102.0 | 0.8 | i | . | Myeloid diff CP1=i;GFP autofluor=0.0
C[C@H]1CN([C@@H](C)CO)C(=O)c2cc(C3=CCCCC3)cnc2O[C@@H]1CN(C)C(=O)c1ccncc1 | . | -14.7 | . | . | . | .
CCN1CCN(c2cc(C)c3cc(NC(=S)NCCCN4CCc5ccccc5C4)ccc3n2)CC1 | -0.5 | 98.4* | 97.0 | -4.8 | i | -7.9%
Cc1cc(N2CCN(C)CC2)nc2ccc(NC(=S)NCCCN3CCc4ccccc4C3)cc12 | -3.1 | 80.2* | 96.0 | 0.4 | i | -18.9%
CC(C)(C)c1ccc(S(=O)(=O)NC(=O)C2(C)CCN2C(=O)Cc2ccc(-c3ccccc3)cc2)cc1 (stereo unspecified) | 2.0 | 1.9 | 90.0 | 1.3 | i | . | ABCB6 inh CP1=98.0
CCCN1CCN(CCCNC(=S)Nc2ccc3nc(N4CCN(CC)CC4)cc(C)c3c2)CC1 | 14.2 | 109.8* | 101.0 | -2.3 | i | 1.6%
OC1CCCN(Cc2c3ccccc3cc3ccccc23)C1 (stereo unspecified) | 0.2 | 93.1* | 103.0 | ? | i | i
CCC(=O)Nc1ccc2c(c1)C(=O)N(C)C[C@@H](OC)[C@H](C)CN(C(=O)c1ccncc1)[C@@H](C)CO2 | . | -3.8 | . | . | . | .
SMILES | Vif imaging | RAD54 inh | ABCB6 inh MLPCN | Glyco luc inh | Myeloid diff MLP | DNA binding | others
CCCN(CCC)CCCNC(=O)c1cc2c(-c3ccc(OC)c(OC)c3)nn(C)c2s1 | 3.2 | 104.3* | 99.0 | -0.7 | i | -12.7%
O=C(Nc1cc(C(F)(F)F)ccc1N1CCOCC1)c1cccc(S(=O)(=O)N2CCOCC2)c1 | 8.6 | 4.9 | 128.0 | 1.9 | i | .
CCOc1cc2[nH]c(=S)n(Cc3ccc(C(=O)NCCCN(CC)CC)cc3)c(=O)c2cc1OCC | -6.0 | 51.1* | 92.0 | -2.9 | i | -12.6%
COc1ccc(-c2nn(C)c3sc(C(=O)NCCN(C)C)cc23)cc1OC | -1.9 | 96.5* | 91.0 | 14.7 | i | -15.5%
C[C@@H]1CN([C@@H](C)CO)C(=O)Cc2cc(NC(=O)Cc3ccccc3)ccc2O[C@@H]1CN(C)S(=O)(=O)c1ccc(F)cc1 | . | -6.3 | . | . | . | .
C[C@@H]1CN([C@H](C)CO)C(=O)c2cc(C#Cc3cccnc3)cnc2O[C@H]1CN(C)C(=O)CC1CC1 | . | -3.8 | . | . | . | .
COCCCNCCC(CCC(C)C)c1ccc2c(c1)OCO2 (stereo unspecified) | -4.3 | ? | 95.0 | -1.7 | i | 13.3%
Cc1cc(N2CCN(C)CC2)nc2ccc(NC(=S)NCCN3CCc4ccccc4C3)cc12 | 0.4 | 88.9* | 95.0 | -7.7 | i | 5.4%
CCN(CC)CC(O)c1ccc2ccc3ccc(O)cc3c2c1 (stereo unspecified) | 19.7 | 68.2* | 97.0 | 1.8 | i | -7.5%
N/C(=N\OC(=O)c1ccc(Cl)cc1)c1ccccn1 | 28.3 | -6.1 | 93.0 | -19.8 | i | .
OC(CN1CCCCC1)Cn1c2ccc(Cl)cc2c2cc(Cl)ccc21 (stereo unspecified) | -2.8 | 54.5* | 92.0 | 2.3 | i | 7.0%
CC(O)c1cccc(NC2=CC(=O)CC(C)(C)C2)c1 (stereo unspecified) | -4.3 | -3.3 | 64.0* | 0.7 | i | . | ABCB6 inh CP1=100.0
O=C1C(c2ccc(F)cc2)N(C2CCCCC2)C(=O)CN1C1CCCC1 (stereo unspecified) | -0.5 | ? | 107.0 | 1.6 | i | -11.7%

Screening data deposited in PubChem by several laboratories.
